Assay results as given in PubChem BioAssay (NCATS).
Records with an inconclusive call do not appear. Active and inactive are the calls of the source. Unless noted, calls follow the shape of the full dose curve.

Columns and labels:
[1] = qHTS Assay for Lipid Storage Modulators (AID 1519); conditions: Drosophila S3 cells, BODIPY lipid droplet/cell ratio, laser cytometry, cells loaded with oleic acid; as to activity change, negative = inhibition: % is scaled to controls: 0 for no effect and ±100 for the full control effect
Procedure, shortened: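 Cells seeded at 5,000 per well were treated with compounds over a concentration series and loaded with oleic acid (400 uM, as added). Lipid droplet fluorescence (488 nm excitation, 500-530 nm channel) was read by laser-scanning cytometry and normalized to 20 uM Triacsin C.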

[2] = target: Alpha-galactosidase A (Homo sapiens) (UniProt P06280); assay: Counterscreen for Glucocerebrosidase Inhibitors: qHTS Assay for Human alpha-Galactosidase at pH 4.5 (AID 992; active = well fitted curve in the direction sought with a large enough effect; an effect the other way counts as inactive or inconclusive; also: 0% is about no effect); conditions: purified enzyme, fluorogenic substrate; series mostly up to 76.9 µM
Procedure, shortened: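 Steps: enzyme (2 nM final), then compound across 0.7 nM to 77 uM, then 80 uM fluorogenic galactopyranoside substrate; incubate 20 min at room temperature; quench at pH 10; measure fluorescence at 365/440 nm.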

[3] = target: alpha-glucosidase (Oryza sativa, rice) (UniProt Q653V4); assay: Counterscreen for Glucocerebrosidase Inhibitors: qHTS Assay for Rice alpha-Glucosidase at pH 5.0 (AID 997; active = well fitted curve in the direction sought with a large enough effect; an effect the other way counts as inactive or inconclusive;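 also: 0% = full activity with enzyme and -100% = basal without enzyme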); conditions: rice alpha-glucosidase enzyme activity; series mostly up to 76.9 µM
Procedure, shortened: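 Endpoint fluorogenic assay at pH 5.0: compounds (0.7 nM to 77 uM) titrated against 4 nM rice enzyme and 400 uM 4-MU-alpha-glucoside for 20 min at room temperature; NaOH/glycine stop, read ex 365/em 440 nm, Hill-fitted AC50.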

[4] = Validation of Assay for Modulators of Lamin A Splicing (AID 1459; active = well fitted curve in the direction sought with a large enough effect in the signal ratio; the % refers to the signal ratio;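 also: cells exposed to compound for two days before reading; 0% is about no effect; ratio rise marks activators and ratio drop marks inhibitors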); conditions: Lamin A splicing dual RFP/GFP fluorescence reporter; series mostly up to 9.22 µM
Procedure, shortened: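 S3 HeLa stably expressing lamin A-EGFP splicing minigene and DsRed2, 600 cells/well in Opti-MEM with 2% FBS, treated 48 h at 37C; laser-scanning cytometry gives GFP/RFP total intensity ratio; ancitabine positive control, 0.5% DMSO vehicle.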

[5] = target: DNA repair nuclease/redox regulator APEX1 (Homo sapiens) (UniProt P27695); assay: qHTS Validation Assay for Inhibitors of the Human Apurinic/apyrimidinic Endonuclease 1 (APE1) (AID 1705; active = well fitted curve in the direction sought with a large enough effect; an effect the other way counts as inactive or inconclusive;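 also: TAMRA fluorescence gain over two minutes as APE1 cuts a quenched THF abasic duplex; % is scaled to controls: 0 for no effect and ±100 for the full control effect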); conditions: purified APE1 endonuclease activity, fluorescence, titration; series mostly up to 57.1 µM
Procedure, shortened: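 Fluorogenic double-stranded THF abasic-site substrate (5'-TAMRA/3'-BHQ-2), 50 nM final. Enzyme preincubated with compound 15 min at room temperature, then substrate added. Kinetic fluorescence (ex 525/em 598 nm) read three times at 60 s intervals; activity taken as third-minus-first read difference.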

[6] = measured here: cell count channel max response
[7] = measured here: lipid channel max response

Chain of DNA repair nuclease/redox regulator APEX1 (Homo sapiens) (P27695 whole entry, looked up): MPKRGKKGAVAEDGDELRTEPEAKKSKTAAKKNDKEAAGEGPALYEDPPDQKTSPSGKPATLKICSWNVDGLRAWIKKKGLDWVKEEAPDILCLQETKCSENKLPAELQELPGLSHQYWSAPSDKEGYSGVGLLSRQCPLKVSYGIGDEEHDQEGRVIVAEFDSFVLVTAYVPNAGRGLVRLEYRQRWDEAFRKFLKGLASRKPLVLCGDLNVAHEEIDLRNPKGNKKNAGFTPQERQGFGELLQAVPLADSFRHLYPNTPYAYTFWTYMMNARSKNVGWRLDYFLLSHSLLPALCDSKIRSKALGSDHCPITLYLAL
Chain of Alpha-galactosidase A (Homo sapiens) (P06280 whole entry, looked up): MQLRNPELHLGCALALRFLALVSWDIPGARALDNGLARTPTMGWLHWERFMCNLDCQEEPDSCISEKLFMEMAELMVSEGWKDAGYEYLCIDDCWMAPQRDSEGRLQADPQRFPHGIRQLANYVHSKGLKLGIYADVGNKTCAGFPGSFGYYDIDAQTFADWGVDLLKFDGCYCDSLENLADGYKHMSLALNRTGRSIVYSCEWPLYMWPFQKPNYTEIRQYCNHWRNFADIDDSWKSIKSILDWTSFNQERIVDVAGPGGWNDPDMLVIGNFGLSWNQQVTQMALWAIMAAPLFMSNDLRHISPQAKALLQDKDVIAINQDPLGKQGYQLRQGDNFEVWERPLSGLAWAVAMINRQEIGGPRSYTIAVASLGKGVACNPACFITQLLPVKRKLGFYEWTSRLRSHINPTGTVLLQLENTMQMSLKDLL

Question: Which results are given for `O=C(O)CCC(=O)c1ccc(-c2ccccc2)cc1`?
Answer: activity change, negative = inhibition ([1]; at 25.7 µM (top of the series)): 2.12% (inactive); max response [1, 6]: -6.39%; max response [1, 7]: -2.43%

Question: For `CCSc1ccc2c(c1)N(CCCN1CCN(C)CC1)c1ccccc1S2`, which activity change, negative = inhibition ([1]; at 25.7 µM (top of the series)) is on record?
Answer: Its activity change, negative = inhibition is -4.9% (inactive).

Question: And the max response [1, 6]?
Answer: Its max response is -20.1%.

Question: What about the max response [1, 7] of the same compound?
Answer: Its max response is -23.8%.

Question: What does the source list for `Cc1cc(C)c(NC(=O)C[C@H](CC(=O)O)c2cccc3ccccc23)c(C(=O)N2CCC3(CCCC3)CC2)c1`?
Answer: outcome [2]: inactive; outcome [3]: inactive; outcome [4]: inactive; outcome [5]: inactive

Question: With `O=C(O)Cc1cc(I)c(Oc2ccc(O)c(I)c2)c(I)c1` as the compound, how does the activity change, negative = inhibition ([1]; at 25.7 µM (top of the series)) read?
Answer: The activity change, negative = inhibition was -0.457% (inactive).

Question: And the max response [1, 6]?
Answer: Its max response is 2.07%.

Question: And the max response [1, 7]?
Answer: Its max response is 0.793%.

Question: With `O=C1c2ccccc2C(=O)c2c1ccc(O)c2O` as the compound, how does the activity change, negative = inhibition ([1]; at 57.5 µM (top of the series)) read?
Answer: The activity change, negative = inhibition was 15% (inactive).

Question: What about the max response [1, 6] of the same compound?
Answer: Its max response is 2.35%.

Question: And the max response [1, 7]?
Answer: The max response was 20.3%.

Question: With `NCC(O)CC(=O)O` (centres undefined) as the compound, how does the activity change, negative = inhibition ([1]; at 57.5 µM (top of the series)) read?
Answer: The activity change, negative = inhibition was 7.57% (inactive).

Question: What about the max response [1, 6] of the same compound?
Answer: The max response was 11%.

Question: And the max response [1, 7]?
Answer: The max response was 22.3%.

Question: For `N[C@H](CC(=O)O)C(=O)O`, which activity change, negative = inhibition ([1]; at 57.5 µM (top of the series)) is on record?
Answer: Its activity change, negative = inhibition is -1.19% (inactive).

Question: What about the max response [1, 6] of the same compound?
Answer: The max response was -13%.

Question: What about the max response [1, 7] of the same compound?
Answer: Its max response is -12.9%.

Question: For `Cc1ncc(C[n+]2csc(CCO)c2C)c(N)n1`, which activity change, negative = inhibition ([1]; at 25.7 µM (top of the series)) is on record?
Answer: The activity change, negative = inhibition was -1.32% (inactive).

Question: And the max response [1, 6]?
Answer: Its max response is 9.62%.

Question: And the max response [1, 7]?
Answer: Its max response is 7.5%.

Question: What does the source list for `O=c1[nH]c(=O)n([C@H]2C[C@H](O)[C@@H](CO)O2)cc1/C=C/Br`?
Answer: outcome [4]: inactive; outcome [5]: inactive

Question: With `O=C1NCCN1c1ncc([N+](=O)[O-])s1` as the compound, how does the activity change, negative = inhibition ([1]; at 25.7 µM (top of the series)) read?
Answer: Its activity change, negative = inhibition is -0.923% (inactive).

Question: What about the max response [1, 6] of the same compound?
Answer: The max response was 0.859%.

Question: And the max response [1, 7]?
Answer: The max response was -3.74%.

Question: Which activity change, negative = inhibition ([1]; at 57.5 µM (top of the series)) does the source give for `CC(=O)Oc1cccc(C(=O)O)c1OC(C)=O` here?
Answer: The activity change, negative = inhibition was 4.19% (inactive).

Question: What about the max response [1, 6] of the same compound?
Answer: Its max response is 10.5%.

Question: What about the max response [1, 7] of the same compound?
Answer: The max response was 12%.

Question: Which activity change, negative = inhibition ([1]; at 57.5 µM (top of the series)) does the source give for `O=C(CCCCCCCCCCCCC1CCCC1)Nc1ccc(S(=O)(=O)c2ccc(NC(=O)CCCCCCCCCCCCC3CCCC3)cc2)cc1` here?
Answer: Its activity change, negative = inhibition is 10% (inactive).

Question: What about the max response [1, 6] of the same compound?
Answer: Its max response is 14.8%.

Question: What about the max response [1, 7] of the same compound?
Answer: Its max response is 25.4%.

Question: Which results are given for `Cc1cccc(C)c1NC(=O)C1CCCCN1C` (centres undefined)?
Answer: activity change, negative = inhibition ([1]; at 57.5 µM (top of the series)): 7.8% (inactive); max response [1, 6]: 19%; max response [1, 7]: 29.6%
